An excerpt weighted towards active compounds, which were near 5.5% of everything screened.
ELG1 DNA repair: blocks ELG1-dependent DNA repair in HEK293T cells. HEK293T ELG1-luciferase reporter, luminescence, 16 h; DNA damage induced by 5-fluorouridine. Potency, µM (series often up to 46.1 µM), hits mostly inhibitors. 330,000 tested, 2.3% active; note: nearly all actives have a fitted effect of over 55% in size
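Overnight (16 hr) co-exposure of 2,000 cells/well to 5-fluorouridine and compound at 37 °C preceded detection. Luciferase was quantified via ONE-Glo luminescence; loss of signal denotes inhibition.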
FBPA coupling cs: inhibits coupling enzyme system, counter-screen for aldolase hits. coupling enzyme system counterscreen, AmpLite Red fluorescence. 290,000 tested, 0.67% active. AID 2472. activity change, negative = inhibition, % at 58.2 µM, hits read low; in the data active = activity change below about -30%
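Coupling enzymes only (glyceraldehyde-3-phosphate) + compound, at 57.5 uM final, 10 min RT; add substrate/coupling/AmpLite Red mix, 20 min RT; fluorescence ex 525/em 598 nm. Actives flag coupling-system interference.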
Giardia kill: Giardia lamblia killing; Giardia lamblia trophozoite viability; activity change, % at 7.66 µM, hits read low; 340,000 tested, 0.15% active; AID 540267; in the data active = activity change below about -80%; inconclusive = between about -30% and that limit;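 note: parasites exposed to compound for two days anaerobically before the ATP read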
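Anaerobic 48 hrs incubation at 37 deg C of 100 trophozoites/well with test compounds; ATPLite 1-Step luminescence, 15-30 min RT, reports cellular ATP as viability.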
Sfp inh: Sfp phosphopantetheinyl transferase inhibition. Q9F4F7. 310,000 tested, 3.5% active. Potency, µM, hits mostly inhibitors. AID 1490. Biochemical Sfp PPTase activity, qHTS;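 note: the enzyme is Sfp with the accession as filed and its product quenches rhodamine fluorescence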
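Fluorescence-quenching assay with 15 nM Sfp, 5 uM rhodamine-CoA and 12.5 uM BHQ-2-labelled ybbR peptide in pH 7.6 Hepes/MgCl2 buffer. Enzyme was pre-incubated with compound for 15 min at room temperature. Rate was taken from the 30-min fluorescence change (525/598 nm).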
Each line names hits and unclear results; the compound was inactive in the other large screens. Unless noted, calls come from the whole dose curve; as a rule, active = well fitted curve in the direction sought with a large enough effect; inconclusive = small, poorly fitted or top-dose-only effect, or another doubt; inactive = no such curve, though single readings can be large; an effect the other way counts as inactive or inconclusive.

CCN(CC)C(=O)c1sc2nc(-c3cccs3)cc(-c3cccs3)c2c1N	none
COc1ccc2nc(NNC(=O)c3cc(=O)c4ccccc4o3)sc2c1	Sfp inh 13µM
C/C(=N\NC(=O)c1ccc2c(c1)OCO2)c1ccc2c(c1)OCO2	ELG1 DNA repair inconclusive
O=C(COC(=O)c1cc([N+](=O)[O-])ccc1N1CCOCC1)Nc1ccccc1OC(F)F	ELG1 DNA repair inconclusive (no result: FBPA coupling cs, Sfp inh)
Cc1cc(C)c(COc2ccc(/C=N/n3c(C)n[nH]c3=S)cc2)c(C)c1	Sfp inh 50µM
Cc1cccc(C(=O)N2CCN(c3ncnc4c3cnn4-c3ccccc3)CC2)c1	ELG1 DNA repair 15µM
N#Cc1ccc(C(=O)Nc2ccn(-c3ccccc3)n2)cc1	ELG1 DNA repair 23µM
CCN1CCN(C(=O)/C=C/c2ccc(C(C)C)cc2)CC1	none (no result: ELG1 DNA repair, FBPA coupling cs, Sfp inh)
Brc1cccc(/C=N/Nc2nc(N3CCCCC3)nc(N3CCCCC3)n2)c1	none (no result: Giardia kill)
Cc1cccc2sc(NNC(=O)c3cc(=O)c4ccccc4o3)nc12	ELG1 DNA repair inconclusive, Sfp inh 45µM
NC(=S)NN=C1CCSCC1	none (no result: ELG1 DNA repair, FBPA coupling cs, Sfp inh)
O=[N+]([O-])c1ccc(O)c(NC(=S)Nc2ccccc2)c1	ELG1 DNA repair inconclusive, Sfp inh 50µM
CCN(Cc1ccccc1)S(=O)(=O)c1ccc(C(=O)Nc2nnc(C3CC3)o2)cc1	ELG1 DNA repair 12µM
CCOC(=O)C1=C(CSc2nc(-c3ccccc3)ccc2C#N)OC(N)=C(C#N)C1c1ccccc1 (stereo not given)	ELG1 DNA repair inconclusive
CCOC(=O)CSc1nc2ccccc2n2cnnc12	ELG1 DNA repair inconclusive, Sfp inh 56µM
O=S(=O)(/N=C(/Sc1ccccc1)c1ccccc1)c1ccc(Cl)cc1	none (no result: ELG1 DNA repair, FBPA coupling cs, Sfp inh)
Cc1ccc(S(=O)(=O)OCC2CN3C(CCC(C)C3c3ccc(Br)cc3)C(=O)O2)cc1 (stereo not given)	none (no result: ELG1 DNA repair, Giardia kill)
CC[C@@]12C(=O)N(c3cccc(F)c3)C(=O)N1[C@H](c1ccc(Br)cc1)[C@@H]1C(=O)N(C(C)(C)C)C(=O)[C@@H]12	none (no result: FBPA coupling cs, Sfp inh)
Cn1c(=O)c2c(ncn2CC(=O)N/N=C/C(Cl)=C/c2ccccc2)n(C)c1=O	none
CCNC(=O)Nc1nc2ccccc2s1	ELG1 DNA repair inconclusive
CN(CC1CCCO1)S(=O)(=O)c1ccc(C(=O)N2CCN(c3ccccc3)CC2)cc1 (stereo not given)	ELG1 DNA repair 23.1µM
Cn1nccc1C(=O)N1CCC(Cc2ccccc2)CC1	none (no result: FBPA coupling cs)
CCn1nc(NC(=O)c2ccccc2)c2cc3cccc(C)c3nc21	ELG1 DNA repair 7.3µM
O=C(NNC(=O)c1cc2ccccc2o1)c1ccc(F)cc1	ELG1 DNA repair inconclusive (no result: FBPA coupling cs, Sfp inh)
COC(=O)c1c(NS(=O)(=O)c2ccccc2)csc1C	ELG1 DNA repair inconclusive, FBPA coupling cs -33.9
COCCn1c(SCC(=O)N2CCc3ccccc3C2)nc2cc(Cl)ccc2c1=O	ELG1 DNA repair 23µM
COC(CNC(=O)c1c[nH]c2ccc(S(=O)(=O)N(C)c3ccc(F)cc3)cc2c1=O)OC	none
Clc1ccccc1-c1nc2nc3ccccc3nc2n1-c1ccc2c(c1)OCO2	ELG1 DNA repair 14.6µM
CCOc1cc(-c2cc(-c3ccc(C)cc3)nc(N)c2C#N)ccc1O	ELG1 DNA repair 16µM, Sfp inh inconclusive
CCN1/C(=C/c2ccc3ccccc3[n+]2CC)C=Cc2ccccc21	ELG1 DNA repair inconclusive, Sfp inh 50µM
CC(=O)Nc1ccc(NC(=O)c2cccc(C(=O)OC(C)C)n2)cc1	ELG1 DNA repair inconclusive
O=C(Nc1nc2cc3c(cc2s1)OCCO3)c1ccc([N+](=O)[O-])o1	ELG1 DNA repair inconclusive, Giardia kill -89 (no result: FBPA coupling cs)
NC(=S)n1[nH]c(-c2ccc([N+](=O)[O-])cc2)c(N=Nc2cccc(Cl)c2)c1=O	ELG1 DNA repair 3.7µM
CC(C)N(C(=O)CSc1nc2ccccc2n1Cc1ccc(F)cc1)C(C)C	ELG1 DNA repair 18µM
COc1cc(CNC(=O)c2ccc(Cn3nc(C)c(Cl)c3C)o2)cc(OC)c1	ELG1 DNA repair 18µM
CNC(CC(=O)c1ccc([N+](=O)[O-])cc1)C(Cl)(Cl)Cl (stereo not given)	Sfp inh 10µM
CSCCC(=O)N1CCN(CC(=O)N2CCCC2)CC1	ELG1 DNA repair inconclusive, Giardia kill inconclusive
CCCSc1oc(-c2ccco2)nc1S(=O)(=O)c1ccc(C)cc1	none
CCN1C[C@@H]2[C@@H]3C(=O)N(C)C(=O)[C@@H]3[C@](C)(C1=O)N2C(=O)c1ccc(C)cc1	none (no result: ELG1 DNA repair, FBPA coupling cs, Sfp inh)
Cc1cc(C(=O)NCCN2CCN(c3cccc(Cl)c3)CC2)n(-c2ccccc2)n1	ELG1 DNA repair 8.2µM
CCOC(=O)C1=C(CSc2nc3c(cc2C#N)CN(C)CC3)OC(N)=C(C#N)C1c1ccccc1 (stereo not given)	Sfp inh inconclusive
CN(C)Cc1ccccc1-c1ccc2ncnc(NC3CC3)c2c1	none (no result: ELG1 DNA repair, Giardia kill)
COc1ccccc1CN1CC(C(=O)NCCCc2ccc(F)cc2)CCC1=O (stereo not given)	ELG1 DNA repair 10µM
Clc1ccc(CN2C3=NCCCN3c3ccccc32)c(Cl)c1	none
COc1cc(/C=C/C(=O)OCC(=O)NCC(=O)Nc2cccc(C)c2C)ccc1OC(F)F	none (no result: FBPA coupling cs, Sfp inh)
COC(=O)c1nc(NC(=O)C(C)C)n[nH]1	Sfp inh 22µM
Cn1c(=O)c2c(ncn2CC(=O)N2CCN(c3ccccc3F)CC2)n(C)c1=O	ELG1 DNA repair inconclusive
CC(=O)Nc1nc(-c2cccs2)cs1	ELG1 DNA repair inconclusive, Sfp inh 50µM
Cc1nc(S/C(=C/c2ccc(-c3ccc(Cl)cc3)o2)C(=O)O)n[nH]1	Sfp inh inconclusive
CC(=O)c1ccc(N2CCN(CC(=O)Nc3ccc(N4CCOCC4)cc3)CC2)cc1	none (no result: Giardia kill)
O=C(/C=C/c1ccccc1)c1cc(Br)ccc(=O)c1O	ELG1 DNA repair inconclusive, Sfp inh 16µM
O=c1cc(N=Nc2ccc(Cl)cc2)[nH]c(=O)[nH]1	ELG1 DNA repair 23.1µM
CCn1c(-c2cccnc2)n[nH]c1=S	Sfp inh 89µM
NS(=O)(=O)c1ccc(CNC(=O)C(c2ccccc2)c2ccccc2)cc1	none
CSc1ccc(S(=O)(=O)Nc2ccc3c(c2)NC(=O)CC3)cc1	ELG1 DNA repair 8.2µM
COc1ccc(/C=N\NC(=O)c2cc(O)c(O)c(O)c2)cc1CN1CCN(c2ccc(F)cc2)CC1	Sfp inh 14.1µM
Cc1cccc(NC(=O)CCS(=O)(=O)c2cc3c(cc2Cl)NC(=O)CO3)c1	none (no result: FBPA coupling cs)
CC(=O)[C@@H]1[C@@H]2C(=O)N(Cc3ccccc3)C(=O)[C@@H]2C2c3ccccc3C=CN21 (stereo not given in full)	FBPA coupling cs -33
COc1ccc(C)cc1-n1nnnc1SCn1nnc2ccccc2c1=O	ELG1 DNA repair 5.8µM
Cc1cc(=O)n2ccccc2c1C#N	none
Cc1cccc(NC(=O)c2ccc(-n3cccn3)c([N+](=O)[O-])c2)c1	FBPA coupling cs -33
CNC[C@H](Cc1ccccc1)NC[C@@H](Cc1cccc2ccccc12)NCCc1ccc(C)cc1	ELG1 DNA repair inconclusive, Sfp inh 50µM
